# Read-outs that look alike come from different tables or passages of the source. Among all 13,000 compounds or so, about 3,200 (25%) showed an effect of 50% or more. The list shows a part of the results.
# Test system: P. falciparum stage V gametocytes
# Design: BacTiter-Glo ATP luminescence viability of purified stage V gametocytes in 384-well plates, per cent inhibition versus DMSO
Structure (SMILES),"% Inhibition (48 h, 5 µM; inhibitor) [%]","% Inhibition (48 h, 5 µM, inhibitor) [%]"
O=C(Nc1ccc(Cl)cc1)c1ccc(CN2CCCN(Cc3cccc(F)c3)CC2)cc1 [TCMDC-136404],-18.08,
N#Cc1ccc(CN2CCCN(Cc3cccc(NC(=O)c4ccc(-c5ccccc5)cc4)c3)CC2)cc1 [TCMDC-141838],91.89,
Cc1ccc(CC(C)NC[C@H](O)c2cccc(Cl)c2)cc1 (stereo partly drawn) [TCMDC-131477],,11.62
CCOP(=O)(OCC)c1ccc(OC)c(-c2ccc[nH]2)c1 [TCMDC-139023],22.96,
COC(=O)/C=C/C(=O)N[C@@H]1CC[C@@]2(O)[C@H]3Cc4ccc(O)c5c4[C@@]2(CCN3CC2CC2)[C@H]1O5 [TCMDC-125875],50.91,
C#CCN1CCC2=C(C1)c1c(O)cc(C(C)CCCc3ccc(F)cc3)cc1OC2(C)C (stereo not drawn) [TCMDC-124277],-40.47,
O=C(/C=C/c1ccc(Cl)c(Cl)c1)NCCCCCN1CCCN(C(=O)Nc2ccc(C(F)(F)F)cc2)CC1 [TCMDC-135757],8.096,
Cc1cc(C)c(CC(C)NCC(O)c2cccc(C(F)(F)F)c2)c(C)c1 (stereo not drawn) [TCMDC-131460],-4.216,
C[C@@H](CC1CCCCC1)NCc1ccccc1O [TCMDC-140305],71.87,
CCN(CC)CCOC(=O)C(OC)(c1ccccc1)c1ccccc1 [TCMDC-131779],18.56,
Cc1ccc(CC(C)NCC(O)c2cccc(C(F)(F)F)c2)c(C)c1 (stereo not drawn) [TCMDC-131465],-0.5645,
CSc1ccc(C[C@@H](C)NC[C@H](O)c2cccc(Cl)c2)cc1 [TCMDC-131507],10.96,
CNCCN(C)C(=O)Oc1c(Br)c(C)nc(C)c1-c1ccc(Oc2ccc(OC(F)(F)F)cc2)cc1 [TCMDC-137377],86.68,
CNCCN(C)C(=O)Oc1c(Cl)c(C)nc(C)c1-c1ccc(Oc2ccc(OC(F)(F)F)cc2)cc1 [TCMDC-137384],42.19,
CNCCCN(C)C(=O)Oc1c(Br)c(C)nc(C)c1-c1ccc(Oc2ccc(OC(F)(F)F)cc2)cc1 [TCMDC-132416],117.8,
Cc1nc(C)c(-c2ccc(Oc3ccc(OC(F)(F)F)cc3)cc2)c(OC(=O)N(CCNC(C)C)C(C)C)c1Br [TCMDC-132417],109,
COc1ccc(CC(C)NCC(O)c2cccc(Cl)c2)cc1C (stereo not drawn) [TCMDC-131505],13.45,
CCc1ccc(CC(C)NCC(O)c2ccccc2)cc1 (stereo not drawn) [TCMDC-131463],17.08,
CN1CC(c2ccc(Cl)c(Cl)c2)OC1=N (stereo not drawn) [TCMDC-137454],1.442,
Cc1ccc(CC(C)NCC(O)c2cccc(C#N)c2)cc1 (stereo not drawn) [TCMDC-131451],40.18,
CCC1(C)CC(CCNCc2ccccc2O)(c2ccc(C)cc2)CCO1 (stereo not drawn) [TCMDC-124003],4.575,
COCCSc1ccc(CC(C)NCC(O)c2cccc(Cl)c2)cc1 (stereo not drawn) [TCMDC-131513],22.33,
CCCCCCCCCCS(=O)(=O)N[C@H](COCc1cccc(Oc2ccccc2)c1)COP(=O)(O)OC [TCMDC-131877],13.38,

Structure (SMILES),"% Inhibition (48 h, 5 µM; inhibitor) [%]","% Inhibition (48 h, 5 µM, inhibitor) [%]"
CC(C)CCN1C(=O)C(NC(=O)Oc2ccccc2)C(=O)N(CC23CC4CC(CC(C4)C2)C3)c2ccccc21 (stereo not drawn) [TCMDC-137160],-43.48,
CCCC(=O)c1c(O)c2ccccc2oc1=O [TCMDC-123881],11.83,
Cc1ccc(C[C@@H](C)NC[C@H](O)c2cccc(C(F)(F)F)c2)cc1 [TCMDC-131449],8.152,
[O-]c1n[n+](C2CCCCC2)no1 [TCMDC-138090],57.64,
CCOC(C(=O)OCCN(C(C)C)C(C)C)(c1ccccc1)c1ccccc1 [TCMDC-131391],-28.65,
COc1ccc(C[C@@H](C)NC[C@H](O)c2cccc(Cl)c2)cc1F [TCMDC-131516],,9.097
Cc1ccc(C)c(N2CCN(Cc3ccccc3O)CC2)c1 [TCMDC-123518],7.065,
Oc1cc2c(cc1CN1CCN(Cc3ccccc3)CC1)CCC2 [TCMDC-125104],73.14,
Cc1cccc(N2CCN(Cc3cc(Cl)ccc3O)CC2)c1C [TCMDC-123718],-35.86,
COc1ccc(O)c(CN2CCN(c3cc(C)ccc3C)CC2)c1 [TCMDC-124056],6.084,
CCN(CC)CCN1C(=O)C(O)(c2ccccc2Cl)c2c1cc(C(N)=O)cc2C(F)(F)F (stereo not drawn) [TCMDC-133544],37.34,
COc1ccc(CC(C)NCC(O)c2cccc(Br)c2)cc1 (stereo not drawn) [TCMDC-131496],20.1,
COc1ccc(C[C@@H](C)NC[C@H](O)c2cccc(Cl)c2)cc1F [TCMDC-131502],,8.677
CCOC(C(=O)OCC1CCCN(C)C1)(c1ccccc1)c1ccccc1 (stereo not drawn) [TCMDC-131382],13.79,
COC(C(=O)OCCC1CCCN1C)(c1ccccc1)c1ccccc1 (stereo not drawn) [TCMDC-131780],73.28,
COC(C(=O)OCCC1CCCN1C)(c1ccccc1)C1CCCCC1 (stereo not drawn) [TCMDC-131374],34.4,
CCCCOC(C(=O)OCC1CCCN1C)(c1ccccc1)c1ccccc1 (stereo not drawn) [TCMDC-131730],-23.33,
CCOC(C(=O)OCC1CCCN1C(C)C)(c1ccccc1)c1ccccc1 (stereo not drawn) [TCMDC-131750],-3.502,
CCOC(C(=O)OCC1CCCN1C)(c1ccccc1)c1ccccc1 (stereo not drawn) [TCMDC-131676],62.64,
Cc1ccc(CC(C)NCC(O)c2cccc(Br)c2)cc1 (stereo not drawn) [TCMDC-131444],5.106,
CCN(CC)CCN1C(=O)C(O)(c2ccccc2Cl)c2c1cc(C#N)cc2C(F)(F)F (stereo not drawn) [TCMDC-132583],-22.22,
CCCCCC(C)C(C)c1cc(OC(N)=O)c2c(c1)OC(C)(C)C=C2c1ccncc1 (stereo not drawn) [TCMDC-131796],-24.09,

# From article PMC4552634, “A New Set of Chemical Starting Points with Plasmodium falciparum Transmission-Blocking Potential for Antimalarial Drug Discovery” (PLoS ONE, 2015)
